Results on seven compounds are retold here after the supplement of paper PMC7411054.

Molecules are shown by their SMILES.

What all share (settings): treatment time: 24 h
Test [1] relates to A549-ACTB-RAB5A. Nature of the test: lowest phenotypically active concentration; higher = less potent. In outline: (§1)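 Fifteen reporter lines derived from A549, HepG2 and WPMY1 cells by gene editing, carrying BFP for segmentation plus GFP and RFP/FusionRed markers, were exposed to 0.3, 1, 3 or 9 µM for 24 h in four wells each and imaged live. Live-cell features from each well were normalised to solvent control wells. A well set counted as deviating when ≥3 of 4 wells lay beyond the 95th percentile of control Euclidean distances, and as reproducible when the median replicate Pearson correlation exceeded the 95th percentile of non-replicates. Phenotypic activity was assigned only when both criteria were met.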

Test [2] concerns A549-CANX-COX4. The description is as above. The procedure, abridged: as §1
For test [3], the system named is A549-GM130-SQSTM1. The description is as above. The procedure, abridged: as §1
For test [4], the system named is A549-TP53BP1-CLTA. Described as above. The procedure, abridged: as §1
Test [5] concerns A549-TUBA1B-RELA. The test is described as above. The procedure, abridged:
as §1

Test [6] concerns HepG2-GM130-SQSTM1. The test is described as above. The procedure, abridged:
as §1

Test [7] deals with A549-ACTB-RAB5A. In words: phenotypically active (imaging signature differs from DMSO and reproducible) at any of 0.3-9 uM (binary (1 = active, 0 = inactive)); higher = active. The procedure, abridged:
as §1

Test [8] concerns A549-CANX-COX4. Described as above. In outline: as §1
Test [9] deals with A549-GM130-SQSTM1. The description is as above. The procedure, abridged:
as §1

Test [10] relates to A549-TP53BP1-CLTA. The description is as above. The procedure, abridged:
as §1

Test [11] relates to A549-TUBA1B-RELA. The test is described as above. In outline: as §1
Test [12] has as its system HepG2-ACTB-RAB5A. The test is described as above. The procedure, abridged:
as §1

For test [13], the system named is HepG2-CANX-COX4. Described as above. In outline:
as §1

Test [14] relates to HepG2-GM130-SQSTM1. The description is as above. The procedure, abridged: as §1
The test system of test [15] is HepG2-TP53BP1-CLTA. Described as above. The procedure, abridged: as §1
Test [16] concerns HepG2-TUBA1B-RELA. Described as above. The procedure, abridged: as §1
Test [17] deals with WPMY1-CANX-COX4. Described as above. In outline: as §1
In test [18] the test system is WPMY1-GM130-SQSTM1. The description is as above. The procedure, abridged: as §1
In test [19] the test system is WPMY1-TP53BP1-CLTA. Described as above. In outline:
as §1

For test [20], the system named is WPMY1-TUBA1B-RELA. Described as above. The procedure, abridged: as §1

In the case of `Cc1ccc([N+](=O)[O-])cc1S(=O)(=O)N(C)/N=C/c1cnc2ccc(Br)cn12`, the “lowest phenotypically active concentration” value in [1], in [2], in test [3], in [4], in test [5] and in test [6] was at most 0.3 µM in each case. Also, the phenotypically active in test [7], in test [8], in [9], in [10], in [11] and in [12] was 1 (active) each time. Besides, the phenotypically active in test [13], in test [14], in [15], in [16], in test [17] and in test [18] was 1 (active) each time. The phenotypically active in test [19] and in test [20] was 1 (active) throughout.
With `CN1CCC(=C2c3ccccc3CC(=O)c3sccc32)CC1` [ketotifen], the “lowest phenotypically active concentration” value in test [1], in test [2], in [3], in [4], in test [5] and in test [6] was 9 µM throughout. Further, the phenotypically active in test [7], in test [8], in test [9], in [10], in test [11] and in [12] was 1 (active) throughout. The phenotypically active in test [13], in [14], in test [15], in test [16], in test [17] and in [18] was 1 (active) throughout. Besides, the phenotypically active in test [19] and in test [20] was 1 (active) each time.
Consider `Nc1cccc(-c2cc3c(Oc4cccc(O)c4)ncnc3[nH]2)c1`, for which the “lowest phenotypically active concentration” value in [1] was determined as 1 µM; in test [2], 1 µM; in test [3] it was 9 µM; in test [4], 1 µM; in test [5], 1 µM; in test [6], 3 µM. Further, the phenotypically active in test [7], in test [8], in test [9], in [10], in test [11] and in test [12] was 1 (active) throughout. Further, the phenotypically active in [13], in [14], in test [15], in [16], in [17] and in test [18] was 1 (active) in each case. In addition, the phenotypically active in test [19] and in [20] was 1 (active) each time.
As for `COc1cc(N2CCOCC2)ccc1Nc1ncc(Cl)c(Nc2ccccc2NS(C)(=O)=O)n1`, the “lowest phenotypically active concentration” value in test [1], in test [2], in test [3], in [4], in [5] and in test [6] was 3 µM each time. For the same compound, the phenotypically active in test [7], in test [8], in [9], in test [10], in [11] and in [12] was 1 (active) each time. The phenotypically active in test [13], in [14], in [15], in test [16], in test [17] and in [18] was 1 (active) in each case. The phenotypically active in test [19] and in test [20] was 1 (active) in each case.
As for `C[C@H]1[C@H]2CC[C@H]3[C@@H]4CC=C5C[C@@H](N(C)C)CC[C@]5(C)[C@H]4CC[C@]23CN1C` [Conessine], the “lowest phenotypically active concentration” value in test [1] was 1 µM; in test [2] it was 9 µM; in test [3] it was 1 µM; in [4], 3 µM; in test [5] it was 1 µM; in test [6] it was 3 µM. For the same compound, the phenotypically active in test [7], in [8], in test [9], in test [10], in test [11] and in test [12] was 1 (active) each time. Besides, the phenotypically active in test [13], in test [14], in [15], in [16], in [17] and in test [18] was 1 (active) throughout. The phenotypically active in test [19] and in test [20] was 1 (active) in each case.
As for `COc1ccccc1S(=O)(=O)Nc1ccc2c(c1)CN(C)C(=O)N2`, the “lowest phenotypically active concentration” value in [1] worked out at 1 µM; in test [2] it was 3 µM; in test [3], 3 µM; in test [4], 3 µM; in test [5] it was 3 µM; in test [6], 3 µM. Further, the phenotypically active in [7], in test [8], in test [9], in test [10], in [11] and in [12] was 1 (active) throughout. Further, the phenotypically active in test [13], in test [14], in test [15], in [16], in test [17] and in test [18] was 1 (active) in each case. Further, the phenotypically active in test [19] and in test [20] was 1 (active) each time.
`CNC1CCC2(C)C(=CCC3C2CCC24CN(C)C(C)C2CCC34)C1` (stereo not given) [Isoconessimine]: the “lowest phenotypically active concentration” value in test [1] is at most 0.3 µM; in test [2], 9 µM; in test [3] it was at most 0.3 µM; in test [4], 1 µM; in test [5], at most 0.3 µM; in test [6] it was 1 µM. Further, the phenotypically active in [7], in test [8], in [9], in test [10], in test [11] and in [12] was 1 (active) in each case. Besides, the phenotypically active in test [13], in test [14], in test [15], in test [16], in test [17] and in test [18] was 1 (active) throughout. The phenotypically active in test [19] and in test [20] was 1 (active) in each case.
